# Data as given in PubChem BioAssay AID624496 (National Center for Advancing Translational Sciences (NCATS), 2012).
# Results filed as inconclusive are left out. The source made the active and inactive calls. Calls follow the shape of the dose curve; as a rule, active = well fitted inhibition curve with a large enough effect; inconclusive = small, poorly fitted or top-dose-only effect, or another doubt; inactive = no such curve, though single readings can be large or run the other way.
# Target: D(2) dopamine receptor (Homo sapiens) (UniProt P14416)
# Sequence (P14416 whole entry, looked up): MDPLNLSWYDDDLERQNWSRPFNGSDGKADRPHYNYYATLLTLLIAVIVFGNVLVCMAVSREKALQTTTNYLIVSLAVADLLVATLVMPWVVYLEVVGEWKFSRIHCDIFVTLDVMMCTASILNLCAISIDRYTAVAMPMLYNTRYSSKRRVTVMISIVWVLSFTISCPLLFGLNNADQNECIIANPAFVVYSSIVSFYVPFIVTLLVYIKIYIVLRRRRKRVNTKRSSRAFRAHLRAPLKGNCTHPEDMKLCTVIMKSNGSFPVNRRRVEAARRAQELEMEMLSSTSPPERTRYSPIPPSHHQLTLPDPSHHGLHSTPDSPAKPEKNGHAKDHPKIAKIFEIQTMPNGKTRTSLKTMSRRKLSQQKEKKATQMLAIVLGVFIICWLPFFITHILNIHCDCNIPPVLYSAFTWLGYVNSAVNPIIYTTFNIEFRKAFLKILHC
# Assay: HTS Assay for Allosteric Antagonists of the Human D2 Dopamine Receptor: SAR in Primary Assay.
# Details: HEK293 T-REx D2 cells, calcium flux, dopamine EC80 antagonism; activity, negative = inhibition: at 41.8 µM (top of the series) unless noted
# Source text: Dopamine receptors (DARs) are involved in the etiology and/or therapy of a number of neuropsychiatric and endocrine disorders. For instance, all receptor-based antiparkinsonian drugs work via stimulating the D2 DAR subtype whereas all FDA-approved antipsychotic agents are antagonists of this receptor. […] There are three different types of allosteric modulators that we are seeking, two of which will stimulate or augment receptor signaling, allosteric agonists and potentiators, while the third, allosteric antagonists, will attenuate receptor signaling. The present project is looking for compound antagonism after an EC80 addition of dopamine by tracking calcium flux in a […], inducible Hek293 Trex D2 cell line, which act through an allosteric site. NIH Chemical Genomics Center [NCGC] NIH Molecular Libraries Probe Centers Network [MLPCN] MLPCN Grant: NS064831 Assay Submitter (PI): David Sibley
# Freshly passaged cells are plated in 1536 well black, clear bottom plates at a density of 4000 cells/well in 3 ul of complete media containing 1x tetracycline inducer. After an overnight incubation at 30 deg C in 5% CO2, cells are loaded with 2 ul of the no wash Calcium Assay Kit (ABD Bioquest) and incubated at room temperature for 30 to 90 minutes. Agonist read: A 10 cycle (1 second/cycle) baseline measurement is taken and then the FDSS online 1536 pintool delivers 23 nl of compound library (as well as dopamine controls) to the plate. The plate is measured for kinetically at 1 cycle/sec for 180 seconds. Following the 180 second read, 1 ul of an EC80 (negative modulation assay) is delivered by an onboard pipette head. Measurements are taken kinetically for an additional 180 seconds.
SMILES,"activity, negative = inhibition",Potency
CCN1C(=O)c2ccccc2S(=O)c2ccc(C(=O)N(C)Cc3ccc(OC)cc3)cc21 (stereo unspecified),-112% [at 4.65 µM],–
CCN1C(=O)c2ccccc2Sc2ccc(C(=O)NCc3ccc(OC)cc3)cc21,–,887 nM (active)
CCN1C(=O)c2ccccc2S(=O)c2ccc(C(=O)NC(C)c3ccccc3)cc21 (stereo unspecified),–,353 nM (active)
CN1C(=O)c2ccccc2S(=O)c2ccc(C(=O)Nc3ccccc3)cc21 (stereo unspecified),–,280 nM (active)
CN1C(=O)c2ccccc2[S@](=O)c2ccc(C(=O)NCCN3CCCC3)cc21,–,4450 nM (active)
CCN1C(=O)c2ccccc2S(=O)c2ccc(NC(=O)Cc3ccc(F)cc3)cc21 (stereo unspecified),–,223 nM (active)
CCN1C(=O)c2ccccc2S(=O)c2ccc(C(=O)NCc3ccccc3OC)cc21 (stereo unspecified),-21.4% (active),–
CCCN1C(=O)c2ccccc2S(=O)c2ccc(C(=O)NCc3ccc(OC)cc3)cc21 (stereo unspecified),–,1770 nM (active)
CCN1C(=O)c2ccccc2[S@](=O)c2ccc(C(=O)NCc3ccc(OC)cc3)cc21,–,8870 nM (active)
CN1C(=O)c2ccccc2[S@](=O)c2ccc(C(=O)NCc3ccc(Br)cc3)cc21,–,70.5 nM (active)
CCN1C(=O)c2ccccc2S(=O)c2ccc(NC(=O)Cc3ccc(OC)cc3)cc21 (stereo unspecified),–,705 nM (active)
